The values that follow come from PubChem BioAssay.

This experiment in a line: compounds binding Alexa647 anti-His antibody – biochemical, small-molecule microarray, 635 nm fluorescence, artefact control for SMM control protein annotation, primary screen (AID 1128).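 Further: score merges feature fluorescence with signal-to-noise for each printed compound spot.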 The conditions noted are these: higher = more signal.
For `C=C(C)C1C(=C)CN([C@H](CO)c2ccccc2)C1=O` (stereo partly specified), the composite z-score was 0.0639.

Turning to `COc1ccc(C(O)C2C=CC3C(=O)N(c4ccccc4)C(=O)C3N2Nc2ccccc2F)cc1OCc1ccccc1` (stereo unspecified), the composite z-score amounted to 0.981. The compound `COCCCNC(=O)[C@@]1(Cc2ccccc2)N=C(c2ccc(OCCCO)cc2)O[C@H]1c1ccccc1` gave a composite z-score of 3.17. Regarding `CC(C)C(CO)N1C(=O)[C@@H]2[C@H]3C(=O)OCC=C[C@H]3OC23C=CCN(C(C)C)C(=O)[C@@H]13` (stereo partly specified), the composite z-score stood at 0.443. With `[N-]=[N+]=Nc1ccccc1[C@H]1OC(c2ccc(OCCCO)cc2)=N[C@@]1(Cc1ccccc1)C(=O)O`, the composite z-score worked out at 0.864. As for `Cc1ccc(S[C@]2(C(=O)NC(C)C)CC(=O)N(Cc3ccccc3Cl)[C@@H]2c2ccc(CO)cc2I)cc1`, the composite z-score turned out to be 3.21. With `CN(C)CCCCCCNC(=O)[C@@H]1C[C@@H]2C(=O)N[C@@H](CCCCN)C(=O)N2[C@@H]1c1cccc(OCCO)c1`, the composite z-score came out at 3.24. Compound `CC(C)(C)OC(=O)CC[C@]12N=C(c3ccc(OCCCO)cc3)O[C@H]1c1ccccc1N(CCS(=O)(=O)c1ccccc1)C2=O` displayed a composite z-score of 1.99. In the case of `COCCn1c(C(=O)N2CCCC2)cc2c1C[C@H]1CN(C(=O)c3ccccc3)[C@@](Cc3ccc(F)cc3)(C(=O)OC)[C@@H]21`, the composite z-score came to 0.346.

With `CC1CC/C=C\[C@H]2OC34C=CCN(C(C)(C)C)C(=O)[C@H]3N(CCCCCCO)C(=O)[C@@H]4C2C(=O)O1` (stereo partly specified), the composite z-score stood at 1.65. Next, `COCCOC(=O)N1C(=O)[C@@]2(c3cc(C#Cc4ccc(OC)cc4)ccc31)[C@H](C(N)=O)[C@H]1C(=O)O[C@H](c3ccccc3)[C@H](c3ccccc3)N1[C@@H]2c1ccccc1OCCO`: 2.24; `O=C1OCCC/C=C\[C@H]2OC34C=CCN(c5ccc6ccccc6c5)C(=O)[C@H]3N(CCCCCCO)C(=O)[C@@H]4C12` (stereo partly specified): 1.79; `COc1ccc([C@H]2C[C@H]3C(Br)=C[C@@H]2C(=O)[C@]32CO2)cc1`: 0.613. Regarding `COCCOC(=O)N1C(=O)[C@@]2(c3cc(C#CCCO)ccc31)[C@H](c1ccc(OCCO)cc1)N1[C@H](c3ccccc3)[C@H](c3ccccc3)OC(=O)[C@H]1[C@@H]2C(=O)N1CCN(c2ncccn2)CC1`, the composite z-score is 1.05.

The compound `Cc1ccc(C(C)CC(O)C2C=CC3C(=O)N(C)C(=O)C3N2NC(=O)OC(C)(C)C)o1` (stereo unspecified) had a composite z-score of 1.65. Regarding `C=CC[C@@]1(C(=O)N(C)C)N=C(c2ccc(OCCCO)cc2)O[C@@H]1c1ccccc1N=[N+]=[N-]`, the composite z-score came to 3.01. As to `COCCOC(=O)N1C(=O)[C@@]2(c3cc(C#CCCO)ccc31)[C@H](C(=O)Nc1nc3ccccc3s1)[C@H]1C(=O)O[C@H](c3ccccc3)[C@H](c3ccccc3)N1[C@@H]2c1ccc(OCCO)cc1`, the composite z-score was found to be 0.738. For the compound `O=C(c1ccccc1)N1Cc2ccccc2[C@@H]2OC(c3ccc(OCCCO)cc3)=N[C@]2(Cc2ccccc2)C1=O`, the composite z-score is 2.33. `NCCCCCNC(=O)[C@@H]1C[C@@H]2C(=O)N[C@@H](Cc3ccccc3)C(=O)N2[C@@H]1c1cccc(OCCO)c1` returned a composite z-score of 1.63. Next, `COc1ccc([C@H]2OC[C@@H]3CC4(CC=CC4)C(=O)N32)cc1`: -0.648; `CN1C(=O)C2C=CC(C(O)Cc3ccccc3)N(Nc3ccccc3)C2C1=O` (stereo unspecified): 1.61; `[N-]=[N+]=NCc1ccccc1[C@@H]1OC(c2ccc(OCCCO)cc2)=N[C@]1(Cc1ccccc1N=[N+]=[N-])C(=O)N1CCOCC1`: 2.12. In the case of `COc1ccc(CCNC(=O)[C@@]2(Sc3ccc(C)cc3)CC(=O)N(C3CCCCC3)[C@@H]2c2ccc(CO)cc2I)cc1`, the composite z-score was 0.949. `[N-]=[N+]=NCc1ccccc1[C@@H]1OC(c2ccc(OCCCO)cc2)=N[C@]1(CCS(=O)(=O)c1ccccc1)C(=O)NCc1ccccc1` yielded a composite z-score of 1.82. For the compound `O=C1OCC=C[C@H]2OC34C=CCN(CCN5CCOCC5)C(=O)[C@H]3N(CCCO)C(=O)[C@@H]4[C@@H]12` (stereo partly specified), the composite z-score was determined as 0.314.

The compound `CCc1oc(CC[C@@H](CO)NC(=O)NCCn2cc(C3(O)CCCCC3)nn2)c(C(=O)OC)c1C(=O)OC` had a composite z-score of 2.48. For `COC(=O)[C@@]1(Cc2ccc(F)cc2)[C@H]2c3cc(C(=O)N(C)C)n(Cc4nc5ccccc5[nH]4)c3C[C@H]2CN1C(=O)c1ccccc1`, the composite z-score came out at 1.11. `COc1ccc(CCN2C(=O)[C@@]3(c4ccc([N+](=O)[O-])cc4)CC(=O)N(C4CCCCC4)[C@@H]3c3ccc(CO)cc32)cc1` registered a composite z-score of 0.521. Turning to `O=C(O)[C@@]1(CCS(=O)(=O)c2ccccc2)COC(c2ccc(OCCCO)cc2)=N1`, the composite z-score is -0.777. Regarding `CC(C)C[C@@H]1NC(=O)[C@H]2C[C@@H](C(=O)NCCCCCCN)[C@@H](c3ccc(O)cc3)N2C1=O`, the composite z-score turned out to be 2.99. `CCCC[C@H]1OB(O)C[C@H]2C1=C(COc1ccccc1)C[C@H]1C(=O)N(C)C(=O)[C@H]12` displayed a composite z-score of -0.0391. Consider `O=C1O[C@H](c2ccccc2)[C@H](c2ccccc2)N2[C@H]1[C@@H](C(=O)N1CCN(c3ncccn3)CC1)[C@]1(C(=O)Nc3ccc(C#CC4=CCCCC4)cc31)[C@H]2c1ccc(O)cc1`, for which the composite z-score came to 0.896. With `C#CCN(CC=C(C)C)[C@H](CO)c1ccccc1`, the composite z-score is -0.237.

As to `Cc1ccc(S[C@]2(C(=O)NCCN3CCOCC3)CC(=O)N(Cc3ccccc3Cl)[C@@H]2c2ccc(CO)cc2)cc1`, the composite z-score amounted to 1.69. The value for `O=C1NC(=O)C2C1C=CC(C(O)Cc1ccccc1)N2Nc1ccc(Cl)cc1Cl` (stereo unspecified) was 0.432; that for `C=CCOC(=O)[C@@H]1[C@H]2C(=O)O[C@H](c3ccccc3)[C@H](c3ccccc3)N2[C@H](c2ccc(OCCOC(=O)[C@@H]3C[C@@H]4C(=O)N5CCC[C@H]5C(=O)N4[C@@H]3c3ccc(O)cc3)cc2)[C@@]12C(=O)Nc1ccc(I)cc12` was 0.426.
